Each structure is given as a SMILES string. Unmarked numbers belong to inactive results.

For the experiment, the system named is Vero E6 infected with SARS-CoV-2. The experiment is described as follows: inhibition of SARS-CoV-2 cytopathic effect; higher = more antiviral protection, active = above 15. The following applies: 48 h. (Damage to the host cells serves as the signal in cytopathic effect assays.)

As for `CC(C)=CCC/C(C)=C/CC/C(C)=C/C=C/C(C)=C/C(=O)O` [peretinoin], the “inhibition of SARS-CoV-2 cytopathic effect” value (shortened to “inhibition”) is, setting by setting: (1 nM) 0.75%; (8.33 nM) 0.23%; (100 nM) -1.49%; (833.33 nM) 0.48%; (10000 nM) 0.08%.

As to `COc1c(C)c2c(c(O)c1C/C=C(\C)CCC(=O)OCCN1CCOCC1)C(=O)OC2` [mycophenolate-mofetil], the “inhibition” value was -1.57% (1 nM); 0.08% (8.33 nM); 0.94% (100 nM); -5.7% (833.33 nM); 16.8% (active) (10000 nM).

As for `COc1cc(N2CCC(N)CC2)ccc1Nc1ncc(Cl)c(-c2c[nH]c3ccccc23)n1`, the “inhibition” value was -1% (1 nM); 0.49% (8.33 nM); -1.87% (100 nM); -3.58% (833.33 nM); -8.45% (10000 nM).

As to `CS[C@H]1SC[C@H]2C(=O)N(C)[C@@H](C(C)C)C(=O)OC[C@@H](NC(=O)c3cnc4ccccc4n3)C(=O)N[C@@H](C)C(=O)N(C)[C@@H]1C(=O)N(C)[C@@H](C(C)C)C(=O)OC[C@@H](NC(=O)c1cnc3ccccc3n1)C(=O)N[C@@H](C)C(=O)N2C` [echinomycin], the “inhibition” value runs as follows: (1 nM) 2%; (8.33 nM) -4.69%; (100 nM) -19.9%; (833.33 nM) -17.1%; (10000 nM) -27%.

For `COC1=C2C[C@@H](C)C[C@H](OC)[C@H](O)[C@@H](C)/C=C(\C)[C@H](OC(N)=O)[C@@H](OC)/C=C\C=C(/C)C(=O)NC(=CC1=O)C2=O` [geldanamycin], the “inhibition” value is 1.08% (1 nM); 2.06% (8.33 nM); 0.35% (100 nM); -3.32% (833.33 nM); -4.4% (10000 nM).

Turning to `CCn1nc(C)c2c1C(c1ccccc1)=NCC(=O)N2` [ripazepam], the “inhibition” value by setting is: (1 nM) -1.39%; (8.33 nM) 0.91%; (100 nM) 0.56%; (833.33 nM) -0.98%; (10000 nM) -3.15%.

On to `Cc1c(S(=O)(=O)O)oc2c1C(=O)C(=O)c1c-2ccc2c1CCCC2(C)C` [sodium-tanshinone-II-A-sulfonate], for which the “inhibition” value (1 nM) is -6.63%; the “inhibition” value (8.33 nM) was -8.06%; the “inhibition” value (100 nM) was -4.77%; the “inhibition” value (833.33 nM) was -7.14%; the “inhibition” value (10000 nM) is -10.1%.

Take `O=S(=O)(O)NC1CCCCC1` [cyclamic-acid]: the “inhibition” value is, setting by setting: (1 nM) -3.13%; (8.33 nM) 1.15%; (100 nM) 1.07%; (833.33 nM) 0.19%; (10000 nM) -3.53%.

Regarding `Cc1cccc(C)c1OCC(=O)N[C@@H](Cc1ccccc1)[C@@H](O)C[C@H](Cc1ccccc1)NC(=O)[C@H](C(C)C)N1CCCNC1=O` [lopinavir], the “inhibition” value runs as follows: (1 nM) 1.3%; (8.33 nM) 1%; (100 nM) 1.43%; (833.33 nM) 0.57%; (10000 nM) 12.6%.

With `CCCCCCOc1cc2c(cc1N(C)c1ncc(C(=O)O)cn1)C(C)(C)CCC2(C)C`, the “inhibition” value (1 nM) was -1.61%; the “inhibition” value (8.33 nM) was 3.1%; the “inhibition” value (100 nM) was 3.71%; the “inhibition” value (833.33 nM) was 4.08%; the “inhibition” value (10000 nM) was 5.06%.

As to `Nc1c(CC(=O)O)cccc1C(=O)c1ccc(Br)cc1` [bromfenac], the “inhibition” value (1 nM) is -1.88%; the “inhibition” value (8.33 nM) was 0.84%; the “inhibition” value (100 nM) was -0.8%; the “inhibition” value (833.33 nM) was -0.93%; the “inhibition” value (10000 nM) is -0.48%.

For `CCOC(=O)Nc1ccc(NCc2c(C)cc(C)cc2C)cc1N`, the “inhibition” value (1 nM) was 0.63%; the “inhibition” value (8.33 nM) was 1.07%; the “inhibition” value (100 nM) is -0.41%; the “inhibition” value (833.33 nM) was -0.67%; the “inhibition” value (10000 nM) was 2.16%.

Regarding `CN1CCC(OC(c2ccccc2)c2ccccc2)CC1` [diphenylpyraline], the “inhibition” value is 0.97% (1 nM); 0% (8.33 nM); 0% (100 nM); 0.39% (833.33 nM); -1.64% (10000 nM).

These data come from the supplement of paper PMC13380429.
